# PubChem BioAssay AID2018 (Sanford-Burnham Center for Chemical Genomics, 2009)
# The whole screen tested about 1,200 compounds, of which about 600 (50%) were called active. Cut-off read from the data, not from the text of the source: active = inhibition above about 42%; inactive = the rest. So high a share suggests a set chosen from earlier hits. Some of the results follow. Potency and affinity values are given separately.
# Biological target: SUMO-conjugating enzyme UBC9 (Homo sapiens) (UniProt P63279)
# Assay: blockers of UBC9-mediated SUMO conjugation – biochemical, AlphaScreen, SUMOylation inhibitor project, confirmation (AID 2018)
# Settings: AlphaScreen in vitro SUMOylation assay; at 35 µM; active compounds read high
# Sequence of SUMO-conjugating enzyme UBC9 (Homo sapiens) (P63279 whole entry, looked up): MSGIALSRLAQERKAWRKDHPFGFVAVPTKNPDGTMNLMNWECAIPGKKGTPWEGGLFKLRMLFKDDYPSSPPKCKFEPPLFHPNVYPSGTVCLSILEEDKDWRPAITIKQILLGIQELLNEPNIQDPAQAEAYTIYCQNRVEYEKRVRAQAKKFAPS
row,Compound,inhibition
1,COc1ccc(C=Nc2cccc3ncccc23)cc1,16.5% (inactive)
2,COc1ccccc1/C=N/NC(=O)c1ccc(CN2C(=O)c3cccc4cccc2c34)cc1,-17.1% (inactive)
3,CCN(CC)C(=O)c1sc2nc(-c3ccncc3)[nH]c(=O)c2c1C,0.7% (inactive)
4,Cc1[nH]n(-c2ccccc2)c(=O)c1C(c1ccc(C(=O)O)cc1)c1c(C)[nH]n(-c2ccccc2)c1=O,41.6% (inactive)
5,Cc1cc(-c2csc(NC(=O)c3ccc(C#N)cc3)n2)c(C)n1Cc1ccco1,21.4% (inactive)
6,CCOC(=O)c1c(C)oc2c1C(=O)c1ccccc1C2=O,47.8% (active)
7,Cc1cccc(NC(=S)Nc2cccc3ccccc23)c1,19% (inactive)
8,CC(=O)C1=C(O)C=C(c2ccco2)CC1c1ccco1 (stereo unspecified),28.1% (inactive)
9,N#CC1=C(SCC(=O)NC23CC4CC(CC(C4)C2)C3)NC(=O)C(C#N)C12CCCCC2 (stereo unspecified),-21.2% (inactive)
10,CC(=O)Oc1c(/C=C(\C#N)C(N)=O)[nH]c2ccccc12,21.9% (inactive)
11,Cc1cc2n(n1)SC(Nc1cccc3ccccc13)N2 (stereo unspecified),14% (inactive)
12,O=[N+]([O-])c1ccc(O)c(C=Nc2cccc3ncccc23)c1,19.8% (inactive)
13,O=C(Nc1ccccc1F)Nc1cc(S(=O)(=O)N2CCOCC2)ccc1N1CCCC1,13.5% (inactive)
14,Cc1ccc(-n2nc3ccc(N)cc3n2)c(C)c1,39.7% (inactive)
15,CC1(C)CC(=O)C2=C(C1)Nc1[nH]c(=S)[nH]c(=O)c1C2c1ccccc1 (stereo unspecified),12.7% (inactive)
16,O=C1/C(=C\c2ccco2)SC(=S)N1C1CCS(=O)(=O)C1 (stereo unspecified),39.6% (inactive)
17,O=C(NC1(O)C(=O)c2ccccc2C1=O)c1ccc(C(F)(F)F)cc1,101% (active)
18,CCN(Cc1cc(=O)n2ccsc2n1)c1cccc2ccccc12,25.6% (inactive)
19,Cc1ccc(C(=O)Nc2ccccc2C(=O)N2CCN(c3ccccc3)CC2)cc1,-27.1% (inactive)
20,Cc1cc2c(N)cccc2nn1,101% (active)
21,O=[N+]([O-])c1cc2c(cc1CN1CCN(CCOCCO)CC1)OCO2,12.3% (inactive)
22,COc1ccc(NCc2cc3ccccc3[nH]c2=O)cc1,46.4% (active)
23,COc1ccc(-n2c3nc4ccccc4nc3c3c(=N)oc(C)nc32)cc1,64% (active)
24,Nc1ccc(N2CCCCC2)c2nonc12,78.2% (active)
25,Cn1c(=O)c2cc(NCc3ccccc3)nnc2n(C)c1=O,12.8% (inactive)
26,O=c1c(-c2ccccc2)coc2c(CN3CCCC3)c(O)ccc12,-8% (inactive)

row,Compound,inhibition
1,Cn1c(C(=O)N2COCC2(C)C)cc2c(=O)n3ccccc3nc21,-16.1% (inactive)
2,O=C(O)CSc1cc(C(=O)c2cc(F)ccc2O)cn2c(=O)c3c(-c4ccccc4)csc3nc12,95.3% (active)
3,Cc1ccc(NC(=O)CSc2nnc(-c3ccco3)c(-c3ccco3)n2)cc1,97.9% (active)
4,C=CCn1c(NC(=O)c2ccc(Br)o2)c(S(=O)(=O)c2ccccc2)c2nc3ccccc3nc21,65.4% (active)
5,O=C(Cc1cc(=O)oc2cc(O)ccc12)NCC1CCC(C(=O)O)CC1 (stereo unspecified),6% (inactive)
6,COc1ccc(S(=O)(=O)N(C)c2ccc(C(=O)NCc3ccccn3)cc2)cc1,4.9% (inactive)
7,Cc1ccc(-n2cccn2)c([C@@H]2C[C@H]3CN(C)C(=O)[C@]34CCCN24)c1,8.1% (inactive)
8,COc1ccc(CC2S/C(=N/N=C/c3ccccc3O)NC2=O)cc1 (stereo unspecified),19% (inactive)
9,N#Cc1c(N)n(CCOC(=O)c2ccc(Cl)cc2)c2nc3ccccc3nc12,-17.7% (inactive)
10,CN(C)c1cccc2c(S(=O)(=O)N3CCCC3)cccc12,-26.8% (inactive)
11,O=c1nc2s/c(=C\c3ccco3)c(=O)n2nc1Cc1ccccc1,26.6% (inactive)
12,Cc1cc(C)cc(NC(=S)Nc2cccc3ccccc23)c1,4% (inactive)
13,CN(C)/C=N/c1nc2nccc(-c3cccnc3)n2n1,-4% (inactive)
14,CC(=O)Nc1ccc(-c2cn3cccnc3n2)cc1,5.9% (inactive)
15,O=[N+]([O-])c1ccc(N2CCN(CCO)CC2)c2ncccc12,-17.2% (inactive)
16,Fc1cccc(-n2c(-c3cccs3)nc3nc4ccccc4nc32)c1,8.7% (inactive)
17,CN(C)S(=O)(=O)c1cc(NC(=O)CNCc2ccccc2)ccc1Cl,-19.5% (inactive)
18,COCCn1c(N)c(C(=O)NCC2CCCO2)c2nc3ccccc3nc21 (stereo unspecified),42.3% (active)
19,Cc1[nH][nH]c(=O)c1C(c1ccc(-c2ccc(Cl)c(Cl)c2)o1)c1c(C)[nH][nH]c1=O,45.9% (active)
20,CCCCCCC(C)OC(=O)c1ccccc1C(=O)O (stereo unspecified),10.7% (inactive)
21,Cc1[nH][nH]c(=O)c1C(c1ccc(-c2ccccc2C(=O)O)o1)c1c(C)[nH][nH]c1=O,66.6% (active)
22,Cn1c(=O)n(C)c2cc(S(=O)(=O)NCCO)ccc21,13.1% (inactive)
23,O=[N+]([O-])c1ccc(C2Nc3cccc4cccc(c34)N2)cc1,49.3% (active)
24,O=c1[nH]c(N2CCN(c3ccccc3)CC2)nc2c1CCC2,8.8% (inactive)
25,Cc1cc(-c2csc(N)n2)c(C)n1Cc1ccco1,21.9% (inactive)
26,Nc1cccc2cnccc12,45.1% (active)

row,Compound,inhibition
1,CN(C)c1ccc(C(=O)/C=C/c2ccco2)cc1,10.9% (inactive)
2,N#Cc1cc2ccc(N3CCOCC3)cc2cc1C#N,-11.7% (inactive)
3,COCCNC(=S)Nc1cccc2cnccc12,-7.2% (inactive)
4,O=C(NCc1ccccc1)Nc1cccn(Cc2ccc(Cl)cc2)c1=O,-10.4% (inactive)
5,O=C(NN1C(=O)CSC1=S)C(=O)NN1C(=O)CSC1=S,102% (active)
6,Cc1ccc(C)c(S(=O)(=O)C(C#N)c2nc3ccccc3nc2N2CCCC2)c1 (stereo unspecified),44.3% (active)
7,Cc1ccc(NC(=O)CN2C(=O)S/C(=C/c3ccc(-c4cc(C(=O)O)ccc4C)o3)C2=O)cc1C,101% (active)
8,C=CCN(CC=C)C(=S)Nc1ccc2nsnc2c1,23.6% (inactive)
9,N#CC1=C(N)Oc2n[nH]c(-c3cccs3)c2C1c1cccs1 (stereo unspecified),33.5% (inactive)
10,O=C(NCc1ccc(F)cc1)C(=O)c1cn(CC(=O)N2CCCC2)c2ccccc12,11.6% (inactive)
11,Cc1ccc(NC2=CC(=O)CC(c3ccco3)C2)c(N)c1 (stereo unspecified),20.2% (inactive)
12,COC(=O)c1scc(C)c1NC(=O)C(Cl)c1ccccc1 (stereo unspecified),-8.2% (inactive)
13,Cn1c(C(=O)N2CCN(C(=O)c3ccco3)CC2)cc2c(=O)n3ccccc3nc21,-14.7% (inactive)
14,O=[N+]([O-])c1cc(Cl)cc(/C=N/NC(=S)Nc2ccc(S(=O)(=O)N3CCOCC3)cc2)c1O,102% (active)
15,CCCCOc1ccc(CSc2ncn[nH]2)cc1,3.3% (inactive)
16,O=C1C(NS(=O)(=O)c2cccs2)=C(N2CCN(c3cccc(C(F)(F)F)c3)CC2)C(=O)c2ccccc21,88.2% (active)
17,COCCn1c(-c2cccs2)csc1=Nc1cccnc1,12.7% (inactive)
18,CC(=O)Nc1cccc(NC(=S)Nc2cccc3ccccc23)c1,28.9% (inactive)
19,COc1ccc(/C=N/N=C2/CC(C)(C)Cc3n[nH]c(=O)cc32)cc1,26.2% (inactive)
20,Cc1ccc(F)c(NC(=S)Nc2cccc3ccccc23)c1,10.1% (inactive)
21,COC1=C(Nc2ccccc2OC)C(=O)c2ccccc2C1=O,96.4% (active)
22,Cc1nn(CC(=O)Nc2ccc(C(=O)N(C)C)cc2)c(=O)c2ccccc12,-3.7% (inactive)
23,CCOc1ccc(C2C=C(c3ccccc3)Nc3ncnn32)cc1 (stereo unspecified),13.5% (inactive)
24,C=CCNC(=O)C(C#N)c1nc2ccccc2nc1N1CCCCCC1 (stereo unspecified),30.3% (inactive)
25,Nc1ccc(O)cc1C(=O)OCC(=O)c1ccc(C2CCCCC2)cc1,29.2% (inactive)
26,C=CCn1c(N)c(C(=O)NCC2CCCO2)c2nc3ccccc3nc21 (stereo unspecified),-9.9% (inactive)

row,Compound,inhibition
1,COc1ccc(C=Nc2ccc3[nH]ncc3c2)c(O)c1,19.3% (inactive)
2,O=C(Cn1nnc2ccccc21)NCc1ccccc1,4.8% (inactive)
3,Fc1ccc(-c2nc3cnccn3c2NC2CCCC2)cc1,-43.2% (inactive)
4,COc1cc([N+](=O)[O-])cc(/C=N/NC(=O)C(C)Nc2cccc3ccccc23)c1O (stereo unspecified),-212% (inactive)
5,Oc1ccc(C=Nc2cccc3ncccc23)c(O)c1,27.7% (inactive)
6,Cc1cc(-c2csc(NC(=O)c3ccc(=O)[nH]c3)n2)c(C)n1Cc1ccccc1,29.1% (inactive)
7,C=CCn1c(SCC(=O)N2N=C(c3ccco3)CC2c2ccco2)nnc1-c1ccncc1 (stereo unspecified),3.2% (inactive)
8,Cc1cc(C)cc(NC(=S)Nc2cccc3cnccc23)c1,31.7% (inactive)
9,COc1ccccc1Oc1c(C)oc2c(CN3CCN(C)CC3)c(O)ccc2c1=O,7% (inactive)
10,Oc1ccc(NCc2cccc(OCc3ccccc3)c2)cc1,81.1% (active)
11,COc1ccc(-c2ccc(C(c3c(C)[nH][nH]c3=O)c3c(C)[nH][nH]c3=O)o2)c([N+](=O)[O-])c1,73.1% (active)
12,COc1ccc2nc(/C(C#N)=C\c3ccc(C(=O)O)cc3)[nH]c2c1,21.7% (inactive)
13,Cc1cnc(C(=O)OCC(=O)c2ccc(F)cc2)cn1,1.5% (inactive)
14,CCCC(=O)NC(=S)Nc1cccc2c(O)cccc12,10.1% (inactive)
15,CCC(=O)N1CCc2cc(S(=O)(=O)NC(C(=O)NCc3ccc(C)cc3)C(C)C)ccc21 (stereo unspecified),37.4% (inactive)
16,COc1ccc2c(c1)Cc1sc(NC(=O)c3ccco3)nc1-2,40.3% (inactive)
17,O=[N+]([O-])c1cc([N+](=O)[O-])c2nonc2c1Nc1ccc(O)cc1,37.6% (inactive)
18,COc1ccc2c(c1)Cc1sc(NC(=O)c3ccccc3)nc1-2,34.5% (inactive)
19,Nc1ccc(N2CCN(CCCCN3C(=O)C4CCCN4C3=O)CC2)cc1 (stereo unspecified),29.6% (inactive)
20,Brc1ccc(C2Nc3cccc4cccc(c34)N2)o1,69.5% (active)
21,NC(N)=N/N=C/c1cc([N+](=O)[O-])ccc1O,-9.1% (inactive)
22,COc1cc2c(C#N)c(N3CCCCC3)nc(N)c2c(N)n1,47.6% (active)
23,CCN(CC)C(=O)C1CCCN(C(=O)Nc2ccc3nsnc3c2)C1 (stereo unspecified),-9% (inactive)
